Data: PubChem BioAssay (Tox21)
Records with an inconclusive call do not appear. The source made the active and inactive calls. Unless noted, calls come from the whole dose curve; as a rule, active = well fitted curve in the direction sought with a large enough effect in the repeat runs; inconclusive = weak or mixed curves; inactive = no such curve, though single readings can be large; an effect the other way counts as inactive or inconclusive.

Tests used:
[1] = target: Estrogen receptor beta (Homo sapiens) (UniProt Q92731); test: qHTS assay to identify small molecule agonists of the estrogen receptor beta (ER-beta) signaling pathway (AID 1259377; active = well fitted activation curve with a large enough effect in the signal ratio in the repeat runs, not every such curve was filed as active; the % refers to the signal ratio)
How it was run: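 HEK293T ER-beta-UAS-bla; 2% charcoal-stripped FBS; cells pre-incubated 6 hr, compound 16 hr, 37C/5% CO2; LiveBLAzer B/G FRET substrate 2 h RT; fluorescence intensity read.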

[2] = qHTS assay to identify small molecule agonists of the androgen receptor (AR) signaling pathway in the presence of an antagonist - cell viability counter screen (AID 1259379); note: nearly all actives have a fitted effect of over 25% in size; note: potency is the fitted concentration of half-maximal effect
How it was run: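 Fluorescence from CellTiter-Fluor, added after 15 hr and read 1 hr later, gave cell viability. Cells were MDA-kb2 exposed to compounds (15 concentrations) in the presence of 3.0uM nilutamide at 37C, 0% CO2.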

[3] = qHTS assay to identify small molecule agonists of the estrogen receptor beta (ER-beta) signaling pathway - cell viability counter screen (AID 1259380); note: nearly all actives have a fitted effect of over 30% in size; note: potency is the fitted concentration of half-maximal effect
How it was run: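 Same-well viability counter screen. Cells: ER-beta-UAS-bla HEK293T, plated 6 hr before compound, in 2% charcoal-stripped FBS. Compound exposure 16 hr, 37C; viability by CellTiter-Glo luminescence after 30 min at room temperature.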

[4] = qHTS assay to identify small molecule antagonists of the estrogen receptor beta (ER-beta) signaling pathway - cell viability counter screen (AID 1259382); note: series mostly up to about 92 µM; nearly all actives have a fitted effect of over 55% in size
How it was run: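 Following a 6 hr plating period, HEK293T cells carrying a UAS-driven beta-lactamase reporter under ER-beta control received compounds and 1nM E2 (final). After 16 hr at 37C and 2 hr substrate loading, CellTiter-Glo luminescence indicated viability.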

[5] = qHTS assay to identify small molecule agonists or antagonists of the thyroid stimulating hormone receptor (TSHR) signaling pathway - wild type cell line counter screen (AID 1259384; calls by dose curve)
How it was run: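 Wild-type Hek293 cells, 800/well, 18 h at 37C, then compound with Ro20-1724 for 30 min RT. cAMP by HTRF (cAMP-d2/anti-cAMP cryptate), 1 h RT, fluorescence read. 15 concentrations, triplicates.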

[6] = qHTS assay to identify small molecule agonists of the estrogen receptor alpha (ER-alpha) signaling pathway in the presence of an antagonist - cell viability counter screen (AID 1259386);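 note: cells exposed to compounds for 22 h at 37 °C before the viability read; nearly all actives have a fitted effect of over 30% in size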; note: potency is the fitted concentration of half-maximal effect
How it was run: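 Cells are starved of estrogens for 5 days in charcoal-stripped serum, seeded for 24hr and co-treated with ICI-182,780 (10.0nM final) and test compounds. After 22hr at 37C, viability is read as CellTiter-Fluor fluorescence.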

[7] = target: Progesterone receptor (Homo sapiens) (UniProt P06401); test: qHTS assay to identify small molecule agonists of the progesterone receptor (PR) signaling pathway (AID 1346784; calls by dose curve; note: nearly all actives have a fitted effect of over 30% in size)
How it was run: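 Beta-lactamase reporter read-out: after 16 hr compound treatment at 37C and a further 2 hr at room temperature with LiveBLAzer B/G FRET substrate, fluorescence was measured in PR-UAS-bla HEK 293T cells grown in 2% charcoal-stripped serum.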

[8] = target: Progesterone receptor (Homo sapiens) (UniProt P06401); test: qHTS assay to identify small molecule antagonists of the progesterone receptor (PR) signaling pathway (AID 1346795; active = well fitted inhibition curve with a large enough effect in the signal ratio in the repeat runs, not every such curve was filed as active; the % refers to the signal ratio)
How it was run: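 Read-out is fluorescence from the LiveBLAzer B/G FRET substrate, cleaved by a UAS-controlled beta-lactamase in PR-UAS-bla HEK293T cells after 16 hr exposure to compound plus 1 nM promegestone (final), followed by 2 hr at room temperature.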

[9] = qHTS assay to identify small molecule agonists of the progesterone receptor (PR) signaling pathway - cell viability counter screen (AID 1346799; calls by dose curve; note: nearly all actives have a fitted effect of over 45% in size)
How it was run: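 Luminescence from CellTiter-Glo, added after the beta-lactamase FRET read in the same wells, gave cytotoxicity in PR-UAS-bla HEK293T cells treated with compounds for 16 hr at 37C.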

[10] = qHTS assay to identify small molecule antagonists of the TGF-beta/Smad signaling pathway - cell viability counter screen (AID 1346824); note: nearly all actives have a fitted effect of over 50% in size
How it was run: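 SBE-bla HEK 293T cells, incubated overnight, then compound plus 0.25 ng/mL TGF-beta1 (stock added) for 5 hr at 37 C. Viability was read in the same wells by CellTiter-Glo luminescence after 30 min at room temperature.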

[11] = qHTS assay to identify small molecule agonists of the TGF-beta/Smad signaling pathway - cell viability counter screen (AID 1346829); note: top concentration of the series differs between compounds; nearly all actives have a fitted effect of over 45% in size
How it was run: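 Here the cytotoxicity of library compounds is measured in SBE-bla HEK 293T cells treated for 5 hr, using CellTiter-Glo added to wells already read for the beta-lactamase reporter.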

[12] = qHTS assay to identify small molecule agonists of the TGF-beta/Smad signaling pathway (AID 1346859; active = well fitted activation curve with a large enough effect in the signal ratio in the repeat runs, not every such curve was filed as active; the % refers to the signal ratio; note: series mostly up to about 77 µM)
How it was run: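 SBE-bla HEK 293T, 4,000 cells/well, plated o/n; cpd in DMSO, 5 hr, 37 C/5% CO2; B/G FRET substrate 2 hr RT; ex 405, em 460/530 nm.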

[13] = target: Estrogen receptor (Homo sapiens) (UniProt P03372); test: qHTS assay to identify small molecule agonists of the estrogen receptor alpha (ER-alpha) signaling pathway in the presence of an antagonist (AID 1259383; calls by dose curve; note: top concentration of the series differs between compounds; nearly all actives have a fitted effect of over 15% in size)
How it was run: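 Cells are hormone-deprived for 5 days (charcoal-stripped FBS, no phenol red), plated for 24hr, spiked with 10.0nM ICI-182,780, then dosed at 15 concentrations. After 22hr at 37C, ONE-Glo luminescence reports ERE-luciferase activity.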

[14] = target: Thyrotropin receptor (Homo sapiens) (UniProt P16473); test: qHTS assay to identify small molecule antagonists of the thyroid stimulating hormone receptor (TSHR) signaling pathway (AID 1259385; calls by dose curve; note: nearly all actives have a fitted effect of over 20% in size)
How it was run: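 TSHR-HEK293 cells (800/well) plated 18 h, then compounds with Ro20-1724 and TSH at 1.5 ng/mL final, 30 min at room temperature. cAMP quantified by HTRF (cAMP-d2/anti-cAMP-cryptate, 1 h); 15 concentrations in triplicate.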

[15] = qHTS assay to identify small molecule antagonists of the progesterone receptor (PR) signaling pathway - cell viability counter screen (AID 1346798); note: nearly all actives have a fitted effect of over 50% in size; note: potency is the fitted concentration of half-maximal effect
How it was run: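 HEK293T PR-UAS-bla, 2% charcoal-stripped FBS; 4 hr pre-plate; cpd + R5020, 16 h 37C; LiveBLAzer read first; then CellTiter-Glo 30 min RT, luminescence.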

[16] = target: Thyrotropin-releasing hormone receptor (Homo sapiens) (UniProt P34981); test: qHTS assay to identify small molecule agonists of the thyrotropin-releasing hormone receptor (TRHR) signaling pathway (AID 1346891; calls by dose curve; note: series mostly up to about 58 µM)
How it was run: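 Intracellular calcium rise, read as fluorescence every second for 3 min, served as the agonist signal in dye-loaded HEK293 cells expressing TRHR; each compound ran at 15 concentrations in triplicate.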

[17] = target: Estrogen receptor beta (Homo sapiens) (UniProt Q92731); test: qHTS assay to identify small molecule antagonists of the estrogen receptor beta (ER-beta) signaling pathway (AID 1259378; active = well fitted inhibition curve with a large enough effect in the signal ratio in the repeat runs, not every such curve was filed as active; the % refers to the signal ratio)
How it was run: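 ER-beta-UAS-bla HEK293T cells in 2% charcoal-stripped FBS medium treated with compound plus 1nM final 17-beta-estradiol for 16 hr at 37C. Beta-lactamase reporter read by FRET substrate fluorescence after 2 hours at room temperature.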

[18] = target: Androgen receptor (Homo sapiens) (UniProt P10275); test: qHTS assay to identify small molecule agonists of the androgen receptor (AR) signaling pathway in the presence of an antagonist (AID 1259381; calls by dose curve; note: nearly all actives have a fitted effect of over 15% in size)
How it was run: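 Cells are MDA-kb2 (human breast carcinoma, MMTV-luc, AR/GR responsive). Nilutamide is present at 3.0uM final throughout; compounds are added at 15 concentrations and incubated 16hr at 37C before ONE-Glo luminescence detection.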

[19] = target: Thyrotropin-releasing hormone receptor (Homo sapiens) (UniProt P34981); test: qHTS assay to identify small molecule antagonists of the thyrotropin-releasing hormone receptor (TRHR) signaling pathway (AID 1346877; active = well fitted inhibition curve with a large enough effect in the repeat runs, not every such curve was filed as active; note: series mostly up to about 51 µM)
How it was run: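 Cells (TRHR-HEK293) are plated and kept 18 h at 37 °C/5% CO2. A calcium-sensitive dye is added for 2 h, compound follows for 5 min at room temperature, and TRH is then given at 1 nM final.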

Measured: Potency

Chain of Estrogen receptor beta (Homo sapiens) (Q92731 whole entry, looked up): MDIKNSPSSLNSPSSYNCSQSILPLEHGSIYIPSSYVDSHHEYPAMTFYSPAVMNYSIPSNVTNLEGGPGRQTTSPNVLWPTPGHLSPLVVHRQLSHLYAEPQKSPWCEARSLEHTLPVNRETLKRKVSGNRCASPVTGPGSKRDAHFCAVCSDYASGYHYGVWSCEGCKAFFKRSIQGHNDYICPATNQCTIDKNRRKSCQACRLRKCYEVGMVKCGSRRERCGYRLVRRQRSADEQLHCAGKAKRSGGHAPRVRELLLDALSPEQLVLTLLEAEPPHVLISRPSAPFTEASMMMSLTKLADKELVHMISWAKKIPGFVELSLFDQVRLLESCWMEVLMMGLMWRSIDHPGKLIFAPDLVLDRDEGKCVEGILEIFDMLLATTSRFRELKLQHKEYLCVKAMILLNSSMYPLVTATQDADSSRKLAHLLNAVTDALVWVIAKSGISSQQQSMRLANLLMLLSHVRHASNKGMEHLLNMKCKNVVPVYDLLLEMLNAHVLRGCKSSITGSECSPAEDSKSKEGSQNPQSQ
Chain of Thyrotropin receptor (Homo sapiens) (P16473 whole entry, looked up): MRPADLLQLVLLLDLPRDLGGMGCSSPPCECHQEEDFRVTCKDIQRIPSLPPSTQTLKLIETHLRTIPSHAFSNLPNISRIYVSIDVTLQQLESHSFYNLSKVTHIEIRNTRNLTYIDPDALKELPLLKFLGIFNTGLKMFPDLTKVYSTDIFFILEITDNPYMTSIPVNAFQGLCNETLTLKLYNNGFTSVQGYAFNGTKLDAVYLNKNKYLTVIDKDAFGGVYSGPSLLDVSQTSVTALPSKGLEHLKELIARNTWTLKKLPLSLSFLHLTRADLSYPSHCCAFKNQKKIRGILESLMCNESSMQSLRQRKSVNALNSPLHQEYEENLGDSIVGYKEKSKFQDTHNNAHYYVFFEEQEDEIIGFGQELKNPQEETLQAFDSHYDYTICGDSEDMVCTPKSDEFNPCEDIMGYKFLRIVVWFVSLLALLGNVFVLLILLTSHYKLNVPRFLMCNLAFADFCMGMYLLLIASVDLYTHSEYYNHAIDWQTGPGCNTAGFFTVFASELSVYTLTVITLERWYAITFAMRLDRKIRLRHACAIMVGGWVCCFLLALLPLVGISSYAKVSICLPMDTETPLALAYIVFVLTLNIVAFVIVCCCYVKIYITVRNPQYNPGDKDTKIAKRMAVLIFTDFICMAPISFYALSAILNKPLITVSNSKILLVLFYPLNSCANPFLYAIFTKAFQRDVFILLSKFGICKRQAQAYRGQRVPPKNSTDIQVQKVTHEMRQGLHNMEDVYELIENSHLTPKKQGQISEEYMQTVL
Chain of Thyrotropin-releasing hormone receptor (Homo sapiens) (P34981 whole entry, looked up): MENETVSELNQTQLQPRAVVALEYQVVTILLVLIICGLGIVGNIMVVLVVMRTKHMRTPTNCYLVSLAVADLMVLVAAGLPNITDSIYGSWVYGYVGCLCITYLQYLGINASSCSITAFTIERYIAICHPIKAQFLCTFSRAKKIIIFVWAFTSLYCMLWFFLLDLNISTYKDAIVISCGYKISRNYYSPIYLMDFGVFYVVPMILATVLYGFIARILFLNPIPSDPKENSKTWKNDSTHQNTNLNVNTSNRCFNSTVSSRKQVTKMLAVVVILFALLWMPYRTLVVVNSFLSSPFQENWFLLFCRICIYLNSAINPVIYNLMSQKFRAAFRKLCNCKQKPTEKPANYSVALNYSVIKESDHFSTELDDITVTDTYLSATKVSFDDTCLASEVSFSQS
Chain of Progesterone receptor (Homo sapiens) (P06401 whole entry, looked up): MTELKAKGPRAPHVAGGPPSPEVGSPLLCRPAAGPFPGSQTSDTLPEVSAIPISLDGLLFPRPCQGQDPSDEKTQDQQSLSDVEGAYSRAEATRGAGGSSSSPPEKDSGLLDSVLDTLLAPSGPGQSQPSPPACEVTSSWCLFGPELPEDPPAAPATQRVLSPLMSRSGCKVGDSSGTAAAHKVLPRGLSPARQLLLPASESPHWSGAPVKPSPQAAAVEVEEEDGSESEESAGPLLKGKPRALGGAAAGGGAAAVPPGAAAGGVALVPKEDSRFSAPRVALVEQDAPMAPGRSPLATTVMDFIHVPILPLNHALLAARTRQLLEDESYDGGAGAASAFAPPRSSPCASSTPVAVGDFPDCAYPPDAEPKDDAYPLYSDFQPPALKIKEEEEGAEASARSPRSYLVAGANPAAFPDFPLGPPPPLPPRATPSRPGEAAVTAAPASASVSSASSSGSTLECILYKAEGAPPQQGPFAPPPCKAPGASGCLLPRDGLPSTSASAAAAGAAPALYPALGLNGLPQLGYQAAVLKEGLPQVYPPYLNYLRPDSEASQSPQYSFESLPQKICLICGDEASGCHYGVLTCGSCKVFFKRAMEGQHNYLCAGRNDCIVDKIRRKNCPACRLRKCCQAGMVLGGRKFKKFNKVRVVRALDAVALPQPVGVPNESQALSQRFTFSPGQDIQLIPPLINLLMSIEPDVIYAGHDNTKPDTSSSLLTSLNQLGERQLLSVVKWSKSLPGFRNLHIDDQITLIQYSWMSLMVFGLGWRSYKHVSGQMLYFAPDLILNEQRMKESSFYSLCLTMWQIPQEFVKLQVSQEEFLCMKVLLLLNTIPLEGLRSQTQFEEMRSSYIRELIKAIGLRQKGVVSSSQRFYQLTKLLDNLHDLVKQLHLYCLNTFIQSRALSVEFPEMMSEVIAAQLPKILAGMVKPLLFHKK
Chain of Estrogen receptor (Homo sapiens) (P03372 whole entry, looked up): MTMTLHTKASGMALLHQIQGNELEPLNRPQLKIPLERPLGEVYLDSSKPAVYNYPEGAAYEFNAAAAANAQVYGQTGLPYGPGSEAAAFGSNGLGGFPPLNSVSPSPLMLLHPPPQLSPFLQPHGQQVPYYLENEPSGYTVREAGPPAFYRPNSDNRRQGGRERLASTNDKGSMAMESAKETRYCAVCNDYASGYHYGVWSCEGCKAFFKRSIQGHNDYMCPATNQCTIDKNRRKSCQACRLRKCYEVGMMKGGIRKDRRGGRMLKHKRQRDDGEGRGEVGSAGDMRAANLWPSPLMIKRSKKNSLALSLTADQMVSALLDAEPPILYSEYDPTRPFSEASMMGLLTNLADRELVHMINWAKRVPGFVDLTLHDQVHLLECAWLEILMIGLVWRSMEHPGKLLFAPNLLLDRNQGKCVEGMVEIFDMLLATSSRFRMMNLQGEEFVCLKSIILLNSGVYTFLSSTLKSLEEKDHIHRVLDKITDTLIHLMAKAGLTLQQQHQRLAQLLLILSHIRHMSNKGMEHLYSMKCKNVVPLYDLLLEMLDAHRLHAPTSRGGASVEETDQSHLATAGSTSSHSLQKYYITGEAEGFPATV
Chain of Androgen receptor (Homo sapiens) (P10275 whole entry, looked up): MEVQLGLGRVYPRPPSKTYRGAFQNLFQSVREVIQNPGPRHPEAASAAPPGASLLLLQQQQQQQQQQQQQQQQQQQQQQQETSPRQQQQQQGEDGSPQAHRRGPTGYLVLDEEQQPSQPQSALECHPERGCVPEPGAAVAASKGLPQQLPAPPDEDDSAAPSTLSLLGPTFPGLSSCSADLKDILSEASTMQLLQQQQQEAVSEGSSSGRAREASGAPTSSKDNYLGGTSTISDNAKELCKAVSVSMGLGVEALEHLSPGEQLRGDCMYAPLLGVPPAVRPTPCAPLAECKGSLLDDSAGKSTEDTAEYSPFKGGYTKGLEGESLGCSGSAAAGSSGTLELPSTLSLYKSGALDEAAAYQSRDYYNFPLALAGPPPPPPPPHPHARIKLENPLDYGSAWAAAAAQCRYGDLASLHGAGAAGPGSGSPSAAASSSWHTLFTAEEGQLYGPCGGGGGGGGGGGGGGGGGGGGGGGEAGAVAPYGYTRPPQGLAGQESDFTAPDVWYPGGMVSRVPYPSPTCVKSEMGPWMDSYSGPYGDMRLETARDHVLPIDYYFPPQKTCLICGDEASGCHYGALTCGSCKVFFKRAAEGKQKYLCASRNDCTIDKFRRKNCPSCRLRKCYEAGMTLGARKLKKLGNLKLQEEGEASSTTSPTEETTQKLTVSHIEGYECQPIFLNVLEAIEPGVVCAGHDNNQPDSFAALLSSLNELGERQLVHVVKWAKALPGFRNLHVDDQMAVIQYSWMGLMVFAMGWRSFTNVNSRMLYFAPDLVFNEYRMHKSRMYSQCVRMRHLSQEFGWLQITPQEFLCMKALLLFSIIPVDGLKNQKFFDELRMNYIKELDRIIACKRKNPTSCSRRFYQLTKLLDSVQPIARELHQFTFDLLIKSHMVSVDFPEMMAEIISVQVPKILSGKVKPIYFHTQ

COc1cc2nc(N3CCN(C(=O)C4COc5ccccc5O4)CC3)nc(N)c2cc1OC (stereo unspecified)
not listed: [13] | [14] | [15] | [16] | [17] | [18] | [19]
inactive: all other assays above

OCCN1CCN(CCCN2c3ccccc3C=Cc3ccccc32)CC1
active: [3] 5.31 µM
inactive: [1] | [2] | [13] | [5] | [14] | [8] | [15] | [10] | [11] | [12]

C#Cc1cccc(Nc2ncnc3cc(OCCOC)c(OCCOC)cc23)c1
inactive: [4] | [13] | [14] | [8] | [9] | [10] | [11]
active: [3] 2.66 µM

C[Si](C)(CCCN)O[Si](C)(C)CCCN
not listed: [1] | [13] | [17] | [18] | [19]
inactive: all other assays above

Nc1ccc(N)c2c1C(=O)c1ccccc1C2=O
active: [2] 21.7 µM | [3] 7.7 µM | [6] 9.69 µM | [15] 27.3 µM
not listed: [1] | [4] | [5] | [7] | [13] | [14]
inactive: all other assays above

Nc1ccccc1S(=O)(=O)c1ccccc1
not listed: [1] | [8] | [9] | [13] | [17] | [18]
inactive: all other assays above
